From PubChem BioAssay AID504408 (Broad Institute, 2011)
The whole screen tested about 300,000 compounds, of which about 5,200 (1.7%) were called active. The sample holds actives, similar compounds and a random draw of the others, so the mix is not that of the screen.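 Rule for the calls: active = mean replicate activation of at least 50% with a set share of replicates each reaching 50%; inconclusive = only one of those two conditions met; inactive = mean below 50% and too few replicates reaching it.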

Experiment: HSF-1 activators, primary screen, NIH3T3-HGL cells, MG132 stress, luminescence, single point (AID 504408);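 note: 0% = median of the neutral control wells and 100% = twice that signal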
Conditions: NIH3T3-HGL HSF-1 luciferase reporter, MG132, 8 h; at 9 µM; hits give high values; 100% = twice DMSO control signal

activation, inactive:
CCN1C(=O)[C@H]2[C@@H](c3ccc(SC4CCCCC4)c(OC)c3)N[C@@](Cc3ccccc3)(C(=O)OC)[C@H]2C1=O -7.66%
O=C(c1ccc(Cl)cc1)c1cnc(Nc2ccccc2)s1 34.7%
CCCn1c(SCC(N)=O)nnc1C(C)C 1.36%
Cc1cc(C)nc(SCC(=O)c2ccc(Cl)cc2)n1 -1.86%
CCc1noc(C)c1C(=O)NNC(=O)c1ccc(F)cc1 7.94%
CCc1nnc(NC(=O)/C=C/c2ccc(C)o2)s1 3.89%
CCOC(=O)C1C(=O)NC(N2CCN(c3ccccc3)CC2)=NC1c1ccco1 (stereo not given) -4.78%
O=C(COC(=O)CNS(=O)(=O)c1ccc(F)c(F)c1F)NC1CCCC1 -12.4%
Cc1cc(Nc2ccc(Br)cc2)nc2ccccc12 0.857%
CN(C)CCCN(C(=O)c1ccc(S(=O)(=O)N2CCCCCC2)cc1)c1nc2cc3c(cc2s1)OCCO3 -46.2%
Cc1nc(=O)c(-c2ccccc2)c(C)n1-c1ccc(Br)cc1 1.48%
Cc1ccc(C)c(OCCC(=O)OCC(=O)c2ccc3c(c2)NC(=O)CO3)c1 -12.3%
CN(N)c1nc(N2CCCC2)nc(N2CCCC2)n1 -5.13%
CCCCn1c(N)c(N(CCOC)C(=O)c2cccc(OCc3ccccc3)c2)c(=O)[nH]c1=O -6.35%
CCOc1ccccc1Nc1ccc2nonc2c1[N+](=O)[O-] -13.1%
Cn1nc(C(F)(F)F)cc1C(=O)O 15.5%
CN1CCN(S(=O)(=O)c2ccc(Nc3ccc(F)cc3)nc2)CC1 -7%
CCOC(=O)c1ccc(CS(=O)c2ccc(Cl)cc2)o1 (stereo not given) 8.33%
Cc1onc(C(=O)NCc2ccc(F)cc2)c1[N+](=O)[O-] 8.38%
COc1ccccc1OCC(=O)Nc1ccccc1C(=O)NC1CC1 6.1%
COc1ccc(C2CC(c3cccs3)=NN2C(=O)CCC(=O)O)cc1OC (stereo not given) -17.8%
CC(C)CN(C(=O)COC(=O)c1ccc(Cl)c(N)c1)c1c(N)n(Cc2ccccc2)c(=O)[nH]c1=O -19.5%
COc1ccc(CC(=O)N/N=C/c2cc([N+](=O)[O-])cc(Br)c2O)cc1 -6.91%
CSCCC(NC(=O)COc1ccccc1)C(=O)OCCOc1ccc(F)cc1 (stereo not given) -8.89%
COc1ccc(C(=O)Oc2ccc(-c3nnco3)cc2)cc1S(=O)(=O)N1CCOCC1 7.88%
CC(=O)Nc1cccc(C(=O)OCC(=O)Nc2nnc(-c3ccccc3)o2)c1 -13.5%
O=C(C(=O)N1CCc2ccccc2C1)N1CCc2ccccc2C1 2.97%
O=C(Nc1cccc2ncccc12)C(Cl)(Cl)Cl -66%
O=C(c1ccc(NS(=O)(=O)c2ccc3[nH]c(=O)[nH]c3c2)cc1)N1CCCCC1 12.7%
COc1ccc(Cl)cc1C=CC=NNC(=O)c1ccncc1 5.04%
CCCCCC(=O)N1CCN(S(=O)(=O)c2ccc3c(c2)OCCCO3)CC1 -14%
COc1cccc(/C=C/C(=O)OCC(=O)N2CCCc3ccccc32)c1 -15.2%
CCOC(=O)N1CCN(C(=O)COc2ccc3oc4c(c3c2)CCCC4)CC1 -4.2%
CC(=O)Nc1ccc(NC(=O)C(C)OC(=O)c2ccccc2C(=O)c2ccc(Cl)c([N+](=O)[O-])c2)cc1 (stereo not given) 27.5%
Cc1cc(C)c(S(=O)(=O)n2cc(C(C)C(N)C(=O)O)c3ccccc32)c(C)c1 (stereo not given) 0.109%
NC(=O)COC(=O)/C=C/c1ccc2ccccc2n1 -46.9%
CCc1ccccc1N1C(=O)C2C3CC(=O)C(c4ccccc43)C2C1=O (stereo not given) -0.868%
Cc1ccc(C)c(OCC(=O)N2CCN(C(=O)c3ccco3)CC2)c1 17%
Cc1nn(C)cc1/C=N/NC(=O)c1sc2ccccc2c1Cl 3.1%
COc1ccc(NC(=O)CN(C)C(=O)c2cccc(S(=O)(=O)N3CCN(c4ccccc4)CC3)c2)cc1 14.8%
Fc1ccc(CSc2nnc(-c3cc4c(s3)-c3ccccc3CC4)o2)cc1 21.9%
CCOc1ccc(S(=O)(=O)Nc2ccc(C(=O)NCCCN3CCCC3=O)cc2)cc1 4.33%
O=C(NC1CCCCCC1)c1cccnc1Sc1ccc(Cl)cc1 -8.73%
CCOc1cc(/C=C/c2nc3ccccc3c(=O)[nH]2)cc(Br)c1OC 14.8%
COc1ccc(C(=O)CCC(=O)Nc2cccnc2)c(OC)c1 11.9%
Cc1ccc(Cc2nnc(SCC(=O)Nc3ccc(C)cc3C)[nH]c2=O)cc1 0.586%
COc1ccc(NC(=O)CN(C)C(=O)c2cc(-c3ccc(C)o3)nc3ccccc23)cc1 19.7%
CC(=O)Nc1ccc(-c2csc(NC(=O)Nc3ccccc3)n2)cc1 -8.14%
COc1cccc(COC(=O)C2CCN(S(=O)(=O)c3ccc(Cl)cc3)CC2)c1OC -0.23%

activation, active:
O=C(Cn1ncc(N2CCCC2)c(Br)c1=O)c1ccc(Cl)cc1 75.4%
Cc1ccc2nnn(Cc3cccc(C(C)(C)C)c3O)c2c1 59.9%
O=C(CCN1C(=O)c2ccccc2C1=O)C1=NN[C@@H]2C(=O)N(c3ccc(F)cc3)C(=O)[C@H]12 67.2%
Cc1nc(NC(=O)c2ccc3c(c2)OCCO3)ccc1Br 58.7%
O=c1[nH]c(/C=C/c2cccc(Br)c2)nc2ccccc12 58.9%
CCOC(=O)C1=C(c2ccccc2)NC(=S)NC1c1ccc(Cl)cc1 (stereo not given) 63.5%
CC1=NOC(=O)/C1=C\c1ccccc1 54.7%
O=C(Nc1ccccc1)c1nnsc1S(=O)(=O)c1ccc(Cl)cc1 79.4%
CC(Oc1ccc(Cl)cc1)C(=O)OCC(=O)Nc1ncc(Cl)cc1Cl (stereo not given) 83.9%
NC(=O)c1ccccc1N=Cc1ccc2ccccc2c1 75.3%
Cc1ccc(Cn2c(C)nc3c(c2=O)c2nc4ccccc4nc2n3Cc2ccco2)cc1 100%
